The target in this test is Hexokinase HKDC1 (Homo sapiens) (UniProt Q2TB90). Nature of the test: HKDC1 hexokinase inhibitors, confirmation, biochemical, single concentration (AID 504710). Conditions: recombinant HKDC1, G6PDH/diaphorase/resazurin fluorescence; at 20 µM; active compounds read high.

Structures are written as SMILES. Several values for one entry are separate records, joined by “and”; a condition that tells them apart may be missing. Equal values may be shown once. A number with no mark means an inactive call. Activity calls are given as the source filed them.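 How the source made its calls: active means inhibition reaching about 16% in any single replicate (limit read from the data); inactive means the rest.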

Hexokinase HKDC1 (Homo sapiens), sequence (Q2TB90 whole entry, looked up): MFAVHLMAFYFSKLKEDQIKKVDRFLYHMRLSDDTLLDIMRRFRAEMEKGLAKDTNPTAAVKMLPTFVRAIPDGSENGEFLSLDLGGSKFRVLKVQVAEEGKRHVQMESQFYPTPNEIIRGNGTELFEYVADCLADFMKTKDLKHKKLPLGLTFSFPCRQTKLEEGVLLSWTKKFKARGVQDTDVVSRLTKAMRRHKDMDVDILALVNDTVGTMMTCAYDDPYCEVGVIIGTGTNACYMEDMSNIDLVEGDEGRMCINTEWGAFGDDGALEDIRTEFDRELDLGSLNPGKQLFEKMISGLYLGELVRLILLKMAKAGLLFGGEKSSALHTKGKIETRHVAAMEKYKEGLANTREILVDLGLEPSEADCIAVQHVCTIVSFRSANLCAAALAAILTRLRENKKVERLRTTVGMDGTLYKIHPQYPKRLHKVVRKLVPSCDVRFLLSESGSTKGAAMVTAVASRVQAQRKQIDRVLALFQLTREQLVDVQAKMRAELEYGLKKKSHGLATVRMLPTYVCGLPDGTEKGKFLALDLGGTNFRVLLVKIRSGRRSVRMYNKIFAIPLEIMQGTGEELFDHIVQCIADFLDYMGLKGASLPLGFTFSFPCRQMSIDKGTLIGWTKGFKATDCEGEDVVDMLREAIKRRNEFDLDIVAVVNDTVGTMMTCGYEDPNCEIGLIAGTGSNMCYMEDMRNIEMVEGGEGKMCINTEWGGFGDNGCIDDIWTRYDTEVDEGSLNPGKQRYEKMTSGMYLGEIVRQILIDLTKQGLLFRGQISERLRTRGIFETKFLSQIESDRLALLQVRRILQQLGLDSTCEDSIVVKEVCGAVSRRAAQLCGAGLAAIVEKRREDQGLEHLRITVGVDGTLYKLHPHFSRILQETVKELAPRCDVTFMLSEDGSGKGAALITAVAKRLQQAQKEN

For `Cc1ccc(NC2c3ncccc3C(=O)N2c2ccccc2C)cc1C` (configuration not stated), the inhibition is 36.2% (active). On to `S=C(NN=C(c1ccccc1)c1ccccn1)N(Cc1ccccn1)Cc1ccccn1`, for which the inhibition was -59.4%. Then `CC(=O)Nc1ccc(NC2=C/C(=N/S(=O)(=O)c3cccs3)c3ccccc3C2=O)cc1`, with 51.9% (active). Next, `CC(=NNc1nc2ccccc2o1)c1cc2ccccc2cn1`: -77.2%. Next, `O=C1C(N2CCOCC2)=C(n2nnc3ccccc32)C(=O)c2ccccc21`: 54.8% (active). With `COc1ccccc1NC(=S)NN=C(C)c1ccccn1`, the inhibition was -61%. Regarding `Cc1onc(-c2ccccc2)c1C(=O)NNC(=S)NC(=O)c1ccc(Br)cc1`, the inhibition was -56.7%.

Take `CCOC(=O)c1c(C)[nH]c(C2=NNC(=Nc3ccccc3OC)SC2)c1C`: the inhibition is -86.4%. Next, `COC(=O)c1ccc(NC(=O)CSc2n[nH]c(-c3ccncc3)n2)cc1`: 43% (active); `O=C(NCCc1ccccc1)C(c1cccs1)N(C(=O)CCl)c1ccc(Cl)cc1` (configuration not stated): 23% (active).

On to `CCOC(=O)C1=C(Cc2ccc(F)cc2)C(=O)c2ccccc2C1=O`, for which the inhibition was 59.2% (active). Next, `CC(=O)C1=C(c2ccccc2)N(C(C)=O)n2c(C)nnc2S1`: -125%; `O=C(O)c1ccc(NC2=C/C(=N/S(=O)(=O)c3ccccc3)c3ccccc3C2=O)cc1`: 76% (active); `COc1ccc(NC(=O)CSc2ccc(-c3ccco3)nn2)c(OC)c1`: 70.8% (active). Next, `CC(=O)NC1C(=O)N(CCN2CCOCC2)c2ccc(C)cc21` (configuration not stated): 69.7% (active). Consider `CCCCC(CC)CN=C(N)NC(N)=NCCCCCCN=C(N)NC(N)=NCC(CC)CCCC` (configuration not stated), for which the inhibition was 45.9% (active). Next, `O=C1C(Cl)=C(N2CCCCC2)C(=O)C(Cl)=C1c1cnc(N2CCCCC2)s1`: 49.4% (active); `O=C(C1=C(c2ccccc2)C(=O)c2ccccc2C1=O)c1ccccc1`: 52% (active); `Oc1ccc(O)c(Cc2nc3ccccc3[nH]2)c1`: 56% (active). Then `Oc1ccc(/C=N/NC(=S)Nc2cccnc2)c(O)c1`, with 14.6% (active). For the compound `CC(=O)NC1C(=O)N(CCN2CCOCC2)c2ccc(Br)cc21` (configuration not stated), the inhibition was 61% (active).

On to `COC(=O)c1ccc(CCc2cc(O)c(Br)cc2O)cc1`, for which the inhibition is 54.2% (active). Next, `O=C1NC(=S)N/C1=C/c1cc2c(cc1[N+](=O)[O-])OCO2`: -36.6%; `Cc1cc2cc(CCNC(=O)c3ccc(S(=O)(=O)N4CCOCC4)cc3)c(=O)[nH]c2cc1C`: 45% (active). Then `CC(=NNC(=S)SCc1ccccc1)c1ccccn1`, with -28.3%. On to `C[N+](C)(CCCCCC[N+](C)(C)CCCN1C(=O)c2cccc3cccc(c23)C1=O)CCCN1C(=O)c2cccc3cccc(c23)C1=O`, for which the inhibition was -82%.

As to `COc1cc(/C=C2/C(=O)NN(c3ccc(Cl)c(Cl)c3)C2=O)cc([N+](=O)[O-])c1O`, the inhibition was 33.1% (active). With `COc1ccc(-c2cc(C(=O)NNC(=S)NC(=O)c3c(-c4ccccc4)noc3C)[nH]n2)cc1`, the inhibition was -50.1%. Next, `NC(=NCCCCCCN=C(N)/N=C(\N)Nc1ccc(Cl)cc1)/N=C(\N)Nc1ccc(Cl)cc1`: 49.3% (active) and 46.4% (active); `Cc1cc(C2=NNC(=Nc3ccc(S(=O)(=O)N4CCOCC4)cc3)SC2)c(C)n1C`: -46.6%; `Cc1cc(C)n2cc(CSc3nnc(-c4ccccc4)c(-c4ccccc4)n3)nc2n1`: 38.5% (active). Next, `O=C(/C=C/c1ccc(Br)cc1)NC(=S)Nc1ccc(S(=O)(=O)Nc2nccs2)cc1`: 39.5% (active); `O=C1C=C(c2c(O)ccc3ccccc23)c2ccccc2C1=O`: 78.1% (active).

Take `CC(=NNC(=S)N1CCCCC1)c1cccc(C)n1`: the inhibition is -39.6%.

On to `O=C(O)c1ccc(N=Cc2c(O)ccc3ccccc23)cc1`, for which the inhibition was 43% (active). Consider `CC(=NNC(=S)Nc1cccc(C)c1)c1ccccn1`, for which the inhibition was -60.1%.

As to `Cc1ccc(C(=O)c2c(C)oc3c2C(=O)C(=O)c2ccccc2-3)cc1`, the inhibition is 46.2% (active). Next, `CCCC(=O)NC1=C(Cl)C(=O)c2ccccc2C1=O`: 81.4% (active). Then `S=C1Cc2ccccc2N1`, with -192%; and `CC(NC1=CC(=O)c2cccnc2C1=O)C(O)c1ccccc1` (configuration not stated), with 43.3% (active); and `CCCOc1ccc(/C=N/NC(=S)Nc2ccccc2[N+](=O)[O-])c(O)c1`, with -47.6%. Turning to `CC(NC(=O)c1sc2cc([N+](=O)[O-])ccc2c1Cl)C(C)(C)C` (configuration not stated), the inhibition was -39.3%.

(Values after PubChem BioAssay AID504710 (Sanford-Burnham Center for Chemical Genomics, 2011).)
